These results are taken from the supplement of paper PMC10338343.

± gives the standard deviation.
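Further: 1 nM active piRISC with 0.1 nM target library at 33 °C single turnover.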

This assay concerns MILI (PIWIL2) piRISC loaded with piRNA #1 (26 nt). Kind of assay: pre-steady-state target cleavage rate (min^-1); guide: piRNA #1 5'p-UGAGGUAGUAGGUUGUAUAGUAUCCA; MIWI and MILI are mouse PIWI proteins and EfPiwi is from a freshwater sponge; tags in brackets are library labels; higher = faster piRNA-guided slicing of the target. The conditions noted are these: auxiliary factor: 500 nM mouse GTSF1. Put shortly: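 Cleave-'n-Seq measured uncleaved targets by sequencing after a transcribed, DNA-blocked target RNA library […] was mixed with 1 nM active affinity-purified piRISC holding one synthetic guide, with or without 500 nM GTSF1 partner protein, at 33 °C in HEPES–potassium acetate buffer for 0–8 or 0–960 min. Counts were normalised to depth and to weakly complementary targets, three trials were pooled, and k3 was capped at 0.0001 min^-1. A burst-and-steady-state fit gave the pre-steady-state cleavage rate.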
In the case of GGAGACCUAUGAUAUGUUCCUACUACCUGA, the “pre-steady-state target cleavage rate” value is under 0.0001. Next, GGAGACCUUACUAACAACCUACUACCUCA: 0.0824 ± 0.016; GGAGACCUUACUAUACUACCAACUACCUCA: 0.00617 ± 0.0026; GGAGACCUAUGAUAUGUUCCUACACCUCA: under 0.0001. GGAGACCUAUGAUAACAAGCUACUUCCUCA: the “pre-steady-state target cleavage rate” value came out at 0.00574 ± 0.0027.

For GGAGACCUAUGAUAUGUUGCUACUACCUUA, the “pre-steady-state target cleavage rate” value was under 0.0001.

For GGAGAGGAUUCUAUACAACCUUCUACCUCA, the “pre-steady-state target cleavage rate” value worked out at 0.00976 ± 0.0032. Next, GGAGACCUUACUAUACAUCCAACUACCUCA: 0.0082 ± 0.003; GGAGACGUUACUUUACAACCUACUACCUCA: 0.141 ± 0.01. With GGAGACCUAUCUAUACAACCUAGUUCCUCA, the “pre-steady-state target cleavage rate” value stood at 0.0148 ± 0.0059. For GGAGACCUUACUAUACUACCUUCUACCUCA, the “pre-steady-state target cleavage rate” value worked out at 0.0109 ± 0.0029. Turning to GGAGAGGAUUCUAUACAACCUACUACCUGA, the “pre-steady-state target cleavage rate” value worked out at 0.0768 ± 0.011. Next, GGAGACCUAUCUAUACAAGCUACUACCACA: 0.278 ± 0.019; GGAGACGAACUAUACAACCUACUACCUCA: 0.138 ± 0.012; GGAGAGGAUACUAUACAACGUACAACCUCA: 0.0104 ± 0.0029. Next, GGAGACCUUACUUUACAACCUACUACCUGA: 0.0835 ± 0.014; GGAGACCUAACUAUUGAACCUACUACCUCA: 0.0878 ± 0.011.

For GGAGACCUAUGUAUACAACCUACUCACCUCA, the “pre-steady-state target cleavage rate” value stood at 0.0823 ± 0.015. Regarding GGAGACCUUUCUAUACAACCUACUAGCUCA, the “pre-steady-state target cleavage rate” value stood at 0.0622 ± 0.013. Next, GGAGAGGAUACUAUACUACCUACAACCUCA: 0.102 ± 0.0092.

On to GGAGACCUAUCUAUACAACCUACUACGCUCA, for which the “pre-steady-state target cleavage rate” value amounted to 0.229 ± 0.023. Consider GGAGACCUUAGAUUACAACCUACUACCUCA, for which the “pre-steady-state target cleavage rate” value is 0.0208 ± 0.007. As to GGAGACCUAUGAAUACAACCUACUGCCUCA, the “pre-steady-state target cleavage rate” value amounted to 0.0052 ± 0.0029. Turning to GGAGAGCAUACUAUACAACCUACUACGUCA, the “pre-steady-state target cleavage rate” value worked out at 0.112 ± 0.017. Regarding GGAGACCUAUGAUAACAACCUUCUACCUCA, the “pre-steady-state target cleavage rate” value stood at 0.0024 ± 0.0021. For the sequence GGAGACCUUACUAUAGCAACCUACUACCUCA, the “pre-steady-state target cleavage rate” value turned out to be 0.127 ± 0.012. Turning to GGAGACCUAUGUAUACAACCUACUACCGCA, the “pre-steady-state target cleavage rate” value was 0.085 ± 0.015.

GGAGUGGAUACUUUAGAACCUACUACCUCA: the “pre-steady-state target cleavage rate” value came to 0.116 ± 0.0096. Take GGAGACCUAACUAAAGAACCUACUACCUCA: the “pre-steady-state target cleavage rate” value amounted to 0.0693 ± 0.013. Consider GGAGACCUAUCGUAUACAACCUACUACCUCA, for which the “pre-steady-state target cleavage rate” value turned out to be 0.057 ± 0.011. Next, GGAGACCUAUCAAUAGAACCUACUACCUCA: 0.0159 ± 0.0039. For GGAGAGGAUACUAUACUACCUACUACCACA, the “pre-steady-state target cleavage rate” value stood at 0.171 ± 0.016. Turning to GGAGACCUAACUAUACAUCCUACUAGCUCA, the “pre-steady-state target cleavage rate” value was 0.162 ± 0.042. For the sequence GGAGACCUAUGAAUAACAACCUACUACCUCA, the “pre-steady-state target cleavage rate” value was determined as 0.00368 ± 0.0026. Next, GGAGACCUAUCUAAACAACCUACUACCACA: 0.0926 ± 0.013; GGAGACCUUACUAUACAACCUACUACUCUCA: 0.242 ± 0.025. Take GGAGACCUUACUAUUCAACCAACUACCUCA: the “pre-steady-state target cleavage rate” value turned out to be 0.00367 ± 0.0028. Regarding GGAGACCUAUCUAUACAACUUACUACCUCA, the “pre-steady-state target cleavage rate” value was 0.0156 ± 0.0023. On to GGAGACCUAUGAAUGCAACCUACUACCUCA, for which the “pre-steady-state target cleavage rate” value worked out at 0.00733 ± 0.0031.
